Experimental findings from PubChem BioAssay (NCI) are described below.

A short description of test [1]: NCI Yeast Anticancer Drug Screen. Data for the rad50 strain (AID 155).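 Note: 0% = growth of vehicle-only cultures of the same strain.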 To be noted: S. cerevisiae rad50 strain growth inhibition, hits give high values. In short, it runs like this:
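A DNA repair-deficient yeast mutant serves as the test organism; compound-induced growth inhibition is calculated against vehicle-treated cells.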

Test [2] is described as follows: NCI Yeast Anticancer Drug Screen. Data for the mec2-1 strain (AID 157). As to conditions: S. cerevisiae mec2-1 strain, hits give high values. In short, it runs like this: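 Strain: mec2-1 (DNA repair/cell cycle alteration). Compound exposure, then growth measured; inhibition expressed relative to vehicle.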
A short description of test [3]: NCI Yeast Anticancer Drug Screen. Data for the sgs1 mgt1 strain (AID 161).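 Note: 0% = growth of cultures given vehicle only.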 To be noted: S. cerevisiae sgs1 mgt1 strain, hits give high values. In a few lines: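 Test agents were incubated with a DNA-repair-mutant yeast strain. Growth was then read and compared against vehicle-treated controls.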
The nature of test [4]: NCI Yeast Anticancer Drug Screen. Data for the cln2 rad14 strain (AID 165).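 Note: 0% = growth equal to vehicle treated cultures.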 To be noted: S. cerevisiae cln2 rad14 strain, hits give high values. In short, it runs like this: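 Compounds are applied to the cln2 rad14 yeast strain, and growth is then compared with that of vehicle-treated cultures to give inhibition.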
Test [5] in a line: NCI Yeast Anticancer Drug Screen. Data for the bub3 strain (AID 167). As to conditions: S. cerevisiae bub3 mutant strain, hits give high values. In short, it runs like this:
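Inhibition values come from growth of compound-treated mutant yeast normalised to vehicle-treated controls.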

Test [6] is described as follows: NCI Yeast Anticancer Drug Screen. Data for the mlh1 rad18 strain (AID 175). As to conditions: S. cerevisiae mlh1 rad18 strain growth inhibition, hits give high values. In short, it runs like this:
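Read-out is yeast growth inhibition, calculated against vehicle-only controls. The compound was applied to a strain engineered with DNA damage repair alterations.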

Where [7] appears, read: at 5.0 µM (retest, dose inferred, filed as 0.5).
The mark [8] stands for this setting: at 50.0 µM (retest, dose inferred, filed as 5.0).

Compounds without any hit were thinned out: in the full panel of roughly 79,000, 15% have a hit. A number with no mark means an inactive call. Active and inactive are the calls of the source. Cut-off read from the data, not from the text of the source: active = growth inhibition above about 70%; inactive = the rest.

For `CCCCN1CSC(=S)N(Cc2ccccc2)C1`, the growth inhibition in test [1] (setting [7]) was 2%; in test [1] (setting [8]), 38%; in test [1] (at 50.0 µM), 32.8%; in test [2] (setting [7]), 3%; in test [2] (setting [8]), 3%; in test [2] (at 50.0 µM), -21.7%. Besides, the growth inhibition in test [3] (setting [7]) was 13%; in test [3] (setting [8]), 30%; in test [3] (at 50.0 µM), 10.3%; in test [4] (setting [7]), 30%; in test [4] (setting [8]), 25%; in test [4] (at 50.0 µM), -41.1%. The growth inhibition in test [5] (setting [7]) is 5%; in test [5] (setting [8]), 38%; in test [5] (at 50.0 µM) it was 23.8%; in test [6] (setting [7]) it was -10%; in test [6] (setting [8]), 38%; in test [6] (at 50.0 µM), 31.4%.

For `O=C(CCCSCCCC(=O)NNc1ccccc1)NNc1ccccc1`, the growth inhibition in test [1] (setting [7]) is 31%; in test [1] (setting [8]) it was 88% (active); in test [1] (at 50.0 µM) it was 96.2% (active); in test [2] (setting [7]), 16%; in test [2] (setting [8]), 95% (active); in test [2] (at 50.0 µM), 40.7%. In addition, the growth inhibition in test [3] (setting [7]) is 30%; in test [3] (setting [8]), 94% (active); in test [3] (at 50.0 µM), 87.4% (active); in test [4] (setting [7]) it was 21%; in test [4] (setting [8]), 92% (active); in test [4] (at 50.0 µM) it was 86.7% (active). The growth inhibition was 45% in test [5] (setting [7]); 98% (active) in test [5] (setting [8]); 96.5% (active) in test [5] (at 50.0 µM); 54% in test [6] (setting [7]); 98% (active) in test [6] (setting [8]); 97.8% (active) in test [6] (at 50.0 µM).

On to `O=C1c2ccccc2C(=O)c2sc(Nc3ccc([N+](=O)[O-])cc3)nc21`, for which the growth inhibition in test [1] (setting [7]) is 89% (active); in test [1] (setting [8]), 98% (active); in test [1] (at 50.0 µM), 60.3%; in test [2] (setting [7]), 91% (active); in test [2] (setting [8]), 99% (active); in test [2] (at 50.0 µM) it was 77.4% (active). Besides, the growth inhibition was 99% (active) in test [3] (setting [7]); 99% (active) in test [3] (setting [8]); 58.1% in test [3] (at 50.0 µM); 62% in test [4] (setting [7]); 99% (active) in test [4] (setting [8]); 29% in test [4] (at 50.0 µM). Moreover, the growth inhibition in test [5] (setting [7]) is 100% (active); in test [5] (setting [8]), 99% (active); in test [5] (at 50.0 µM), 80.7% (active); in test [6] (setting [7]) it was 90% (active); in test [6] (setting [8]), 99% (active); in test [6] (at 50.0 µM), 84.5% (active).

In the case of `O=C(CNc1ccccc1[N+](=O)[O-])Nn1c(-c2ccccc2)nc2ccccc2c1=O`, the growth inhibition was 20% in test [1] (setting [7]); 36% in test [1] (setting [8]); 59.1% in test [1] (at 50.0 µM); 2% in test [2] (setting [7]); 33% in test [2] (setting [8]); 38.5% in test [2] (at 50.0 µM). Further, the growth inhibition in test [3] (setting [7]) is 17%; in test [3] (setting [8]), 33%; in test [3] (at 50.0 µM), 69%; in test [4] (setting [7]) it was 9%; in test [4] (setting [8]), 35%; in test [4] (at 50.0 µM), 36%. Also, the growth inhibition was -8% in test [5] (setting [7]); 34% in test [5] (setting [8]); 46.7% in test [5] (at 50.0 µM); 10% in test [6] (setting [7]); 48% in test [6] (setting [8]); 75.5% (active) in test [6] (at 50.0 µM).

For `CC1CCC2(CC1)OCC(C)O2` (stereo not given), the growth inhibition in test [1] (setting [7]) was 4%; in test [1] (setting [8]) it was 1%; in test [1] (at 50.0 µM), -19.9%; in test [2] (setting [7]) it was 16%; in test [2] (setting [8]) it was 5%; in test [2] (at 50.0 µM), 5.45%. Also, the growth inhibition in test [3] (setting [7]) was -2%; in test [3] (setting [8]), -12%; in test [3] (at 50.0 µM), -24.4%; in test [4] (setting [7]), 26%; in test [4] (setting [8]) it was 15%; in test [4] (at 50.0 µM) it was 19.8%. Moreover, the growth inhibition in test [5] (setting [7]) is 27%; in test [5] (setting [8]), 34%; in test [5] (at 50.0 µM) it was -0.9%; in test [6] (setting [7]) it was 7%; in test [6] (setting [8]), 1%; in test [6] (at 50.0 µM) it was -8.8%.

Turning to `CCN1/C(=C\c2cc(C)nc(-c3ccccc3)[n+]2C)C=Cc2ccccc21`, the growth inhibition in test [1] (setting [7]) was 29%; in test [1] (setting [8]) it was 97% (active); in test [1] (at 50.0 µM), 98% (active); in test [2] (setting [7]), 27%; in test [2] (setting [8]) it was 99% (active); in test [2] (at 50.0 µM) it was 98.1% (active). Also, the growth inhibition in test [3] (setting [7]) is 27%; in test [3] (setting [8]) it was 99% (active); in test [3] (at 50.0 µM) it was 98.7% (active); in test [4] (setting [7]), 43%; in test [4] (setting [8]) it was 98% (active); in test [4] (at 50.0 µM) it was 98.8% (active). Moreover, the growth inhibition was 64% in test [5] (setting [7]); 99% (active) in test [5] (setting [8]); 98.8% (active) in test [5] (at 50.0 µM); 48% in test [6] (setting [7]); 99% (active) in test [6] (setting [8]); 98.7% (active) in test [6] (at 50.0 µM).

For `CN(C)C(C)(C)CCNc1c2ccccc2nc2cccc([N+](=O)[O-])c12`, the growth inhibition in test [1] (setting [7]) is 96% (active); in test [1] (setting [8]), 97% (active); in test [1] (at 50.0 µM), 96% (active); in test [2] (setting [7]), 98% (active); in test [2] (setting [8]), 100% (active); in test [2] (at 50.0 µM), 94.6% (active). For the same molecule, the growth inhibition is 98% (active) in test [3] (setting [7]); 99% (active) in test [3] (setting [8]); 96.7% (active) in test [3] (at 50.0 µM); 98% (active) in test [4] (setting [7]); 99% (active) in test [4] (setting [8]); 94.5% (active) in test [4] (at 50.0 µM). The growth inhibition was 96% (active) in test [5] (setting [7]); 99% (active) in test [5] (setting [8]); 97.2% (active) in test [5] (at 50.0 µM); 98% (active) in test [6] (setting [7]); 100% (active) in test [6] (setting [8]); 98% (active) in test [6] (at 50.0 µM).

Regarding `CC/C(=C1\C=CC(=O)S1)C(CC)c1ccc(OC(C)=O)cc1` (stereo not given), the growth inhibition was -14% in test [1] (setting [7]); 99% (active) in test [1] (setting [8]); 99.2% (active) in test [1] (at 50.0 µM); -11% in test [2] (setting [7]); 99% (active) in test [2] (setting [8]); 89.3% (active) in test [2] (at 50.0 µM). For the same molecule, the growth inhibition in test [3] (setting [7]) is -7%; in test [3] (setting [8]), 98% (active); in test [3] (at 50.0 µM) it was 99.3% (active); in test [4] (setting [7]) it was 0%; in test [4] (setting [8]), 99% (active); in test [4] (at 50.0 µM), 70.2% (active). Also, the growth inhibition in test [5] (setting [7]) is -25%; in test [5] (setting [8]) it was 99% (active); in test [5] (at 50.0 µM) it was 93.9% (active); in test [6] (setting [7]), -4%; in test [6] (setting [8]), 99% (active); in test [6] (at 50.0 µM), 99.3% (active).

Regarding `O=C1Nc2c(ccc(Cl)c2I)C1=O`, the growth inhibition was -28% in test [1] (setting [7]); 97% (active) in test [1] (setting [8]); 92.2% (active) in test [1] (at 50.0 µM); -3% in test [2] (setting [7]); 99% (active) in test [2] (setting [8]); 94.3% (active) in test [2] (at 50.0 µM). In addition, the growth inhibition is -13% in test [3] (setting [7]); 70% (active) in test [3] (setting [8]); 92.3% (active) in test [3] (at 50.0 µM); 9% in test [4] (setting [7]); 98% (active) in test [4] (setting [8]); 91.2% (active) in test [4] (at 50.0 µM). For the same molecule, the growth inhibition was -5% in test [5] (setting [7]); 98% (active) in test [5] (setting [8]); 91.6% (active) in test [5] (at 50.0 µM); -27% in test [6] (setting [7]); 99% (active) in test [6] (setting [8]); 91.7% (active) in test [6] (at 50.0 µM).

With `CCc1ccccc1SC(C)=O`, the growth inhibition is 6% in test [1] (setting [7]); 55% in test [1] (setting [8]); 29.9% in test [1] (at 50.0 µM); 13% in test [2] (setting [7]); 70% (active) in test [2] (setting [8]); 62% in test [2] (at 50.0 µM). For the same molecule, the growth inhibition in test [3] (setting [7]) was 3%; in test [3] (setting [8]) it was 42%; in test [3] (at 50.0 µM), 44.5%; in test [4] (setting [7]), 11%; in test [4] (setting [8]) it was 69%; in test [4] (at 50.0 µM), 59.9%. Further, the growth inhibition in test [5] (setting [7]) was 7%; in test [5] (setting [8]) it was 77% (active); in test [5] (at 50.0 µM), 80.9% (active); in test [6] (setting [7]), 1%; in test [6] (setting [8]), 60%; in test [6] (at 50.0 µM), 65.3%.
